LYPLA2 inh = LYPLA2 inhibitors, primary screen, counter-screen for PME1 inhibitor project, biochemical, fluorescence polarization, FP-Rh probe ABPP | Acyl-protein thioesterase 2 (Homo sapiens), O95372 | recombinant LYPLA2 | inhibition, % at 5.9 µM | 320,000 compounds, 0.38% hits;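 active = inhibition above the screen-wide mean plus 3 SD, limit set per campaign, cut at about 26% in these data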;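 also: 0% = LYPLA2 with DMSO and 100% = wells lacking LYPLA2 enzyme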
Target sequence (O95372 whole entry, looked up): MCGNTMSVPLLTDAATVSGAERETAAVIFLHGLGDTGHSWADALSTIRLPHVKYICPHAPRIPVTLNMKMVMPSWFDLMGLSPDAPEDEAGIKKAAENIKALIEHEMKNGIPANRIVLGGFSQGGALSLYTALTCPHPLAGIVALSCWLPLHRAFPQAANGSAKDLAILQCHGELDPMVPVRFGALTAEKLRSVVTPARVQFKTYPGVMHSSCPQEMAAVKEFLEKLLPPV
LYPLA1 counter = LYPLA1 inhibitors, primary screen, counter-screen for PME1 inhibitor project, biochemical, fluorescence polarization, FP-Rh probe ABPP; recombinant LYPLA1; inhibition, % at 5.9 µM; 320,000 compounds, 0.16% hits; AID 2174, 2009;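 active = inhibition above the mean of all tested compounds plus 3 SD, set per campaign, cut at about 14% in these data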;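 also: inhibitors block serine hydrolase probe labeling of LYPLA1 so polarization falls; 0% = enzyme with DMSO and 100% = wells lacking LYPLA1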
Hck-Nef inh = inhibitors of Nef-activated human Hck kinase, primary screen, biochemical, Z-Lyte FRET, 384-well, Hck-YEEI. Recombinant Hck-YEEI plus Nef, Z-Lyte FRET kinase assay. inhibition, % at 20 µM. 220,000 compounds, 0.68% hits. AID 463187, 2010;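 active = Hck-Nef kinase inhibition above about 50%, limit read from the data; inactive = inhibition below that limit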;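 also: 0% = DMSO with Hck plus Nef and 100% = Hck alone without Nef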
PREPL inh = PREPL enzyme inhibitors, primary screen, biochemical, fluorescence polarization; inhibition, % at 5.96 µM; recombinant PREPL, fluorescence polarization activity-based probe; Prolyl endopeptidase-like (Homo sapiens), Q4J6C6; AID 2751, 2010; 320,000 compounds, 0.68% hits;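 also: 0% = enzyme with DMSO and 100% = wells lacking enzyme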
p97 ATPase inh = inhibitors of human p97 ATPase, primary screen, biochemical; Transitional endoplasmic reticulum ATPase (Homo sapiens), P55072; recombinant p97 ATPase, Kinase-Glo ATP luminescence, 3 h; inhibition, % at 8 µM; 220,000 compounds, 0.42% hits; in the data active = inhibition above about 15%;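 also: 0% = DMSO vehicle and 100% = wells lacking enzyme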
Rin1 Abl inh = inhibitors of Rin1-Abl protein binding, primary screen, biochemical, TR-FRET; inhibition, % at 7.35 µM; AID 588664, 2011; 360,000 compounds, 0.4% hits; in the data active = inhibition above about 5%, passing the limit was not always enough
PREPL inh cf = human PREPL enzyme inhibitors, confirmation, biochemical, fluorescence polarization; shares compounds with PREPL inh; recombinant PREPL, fluorescence polarization activity probe; inhibition, % at 5.96 µM; 2,000 compounds, 67% hits; AID 2803, 2010;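 also: 0% = protein with DMSO and 100% = wells lacking protein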
The depositor's hits bear a star. Shown are actives, neighbours in structure and some others; about 1.7% of the full set was active somewhere. Rule as the data show it, unless noted: active = inhibition above about 43%; inactive = the rest.

How did C=C1N(C)c2cc([N+](=O)[O-])c(N)cc2C1(C)C do in these assays?
LYPLA2 inh: 1; LYPLA1 counter: 2; Hck-Nef inh: 30; PREPL inh: 85*; p97 ATPase inh: -2; Rin1 Abl inh: -16; PREPL inh cf: 44*

How did C#CCOCCOCCOCCNc1nc(N2CCN(C(=O)[C@H](CCC(=O)O)n3cc(C(N)[C@H](C)CC)nn3)CC2)nc(N2CCN(C(=O)[C@H](Cc3cc4ccccc4[nH]3)n3cc(C(N)[C@H](C)CC)nn3)CC2)n1 (stereo not given in full) do in these assays?
LYPLA2 inh: 2; LYPLA1 counter: 0; Hck-Nef inh: 7; PREPL inh: 9; p97 ATPase inh: 0

What do the screens show for `O=C(C1=C[C@@H](c2ccc(Br)cc2)C[C@@H](OCc2ccc(CO)cc2)O1)N1CCN(Cc2ccccc2)CC1`?
LYPLA2 inh: -9; LYPLA1 counter: -5; Hck-Nef inh: 10; PREPL inh: 66*; p97 ATPase inh: 2; Rin1 Abl inh: 1; PREPL inh cf: 53*

What do the screens show for `COc1cc(C(C)=O)ccc1OCC(O)CNCC1(N2CCCCC2)CCCCC1` (stereo not given)?
LYPLA2 inh: 0; LYPLA1 counter: -4; Hck-Nef inh: 0; PREPL inh: 2; p97 ATPase inh: -2; Rin1 Abl inh: -3

What do the screens show for `Cc1ccc(-n2cccc2C(=S)N=P(N(C)C)(N(C)C)N(C)C)cc1`?
LYPLA2 inh: 0; LYPLA1 counter: 0; Hck-Nef inh: 0; PREPL inh: 44*; p97 ATPase inh: 8; Rin1 Abl inh: 2; PREPL inh cf: 37

What do the screens show for `CC(C)(C)C(=O)N1CCN(c2ccc([N+](=O)[O-])cc2Cl)CC1`?
LYPLA2 inh: 7; LYPLA1 counter: 2; Hck-Nef inh: -1; PREPL inh: 11; p97 ATPase inh: 0; Rin1 Abl inh: -2

Results for CC(C)n1nccc1NC(=O)COC(=O)c1ccc(NC(N)=O)cc1 ?
PREPL inh: 18; Rin1 Abl inh: 2

What do the screens show for `C#CCOCCOCCOCCNc1nc(N2CCN(C(=O)[C@H](CCCCN)n3cc([C@@H](N)C(C)CC)nn3)CC2)nc(N2CCN(C(=O)[C@H](Cc3cc4ccccc4[nH]3)n3cc([C@@H](N)C(C)CC)nn3)CC2)n1` (stereo not given in full)?
PREPL inh: 57*; Rin1 Abl inh: 0; PREPL inh cf: 53*

How did O=C(O)c1ccccc1NS(=O)(=O)c1ccc(NN=Cc2ccccc2F)c([N+](=O)[O-])c1 do in these assays?
PREPL inh: 55*; Rin1 Abl inh: 1; PREPL inh cf: 56*

What do the screens show for `CCOc1ccc(OCC)c(NC(=O)CN2CCN(c3cc(C)ccc3C)CC2)c1`?
LYPLA2 inh: 5; LYPLA1 counter: 2; Hck-Nef inh: 1; PREPL inh: 50*; p97 ATPase inh: 3; Rin1 Abl inh: 3; PREPL inh cf: 35

What do the screens show for `O=C(NCCc1ccccc1)c1ccc(CS(=O)Cc2ccc(Cl)cc2)o1` (stereo not given)?
LYPLA2 inh: 4; LYPLA1 counter: 4; PREPL inh: 6; Rin1 Abl inh: 2

What do the screens show for `Cc1ccc(-n2c(C)cc(C)c(C#N)c2=O)cc1Cl`?
LYPLA2 inh: -2; LYPLA1 counter: -1; Hck-Nef inh: -24; PREPL inh: 2; p97 ATPase inh: -3; Rin1 Abl inh: 0

How did CC(C)(C)c1ccc(NC(=O)C2=CN3CCS(=O)(=O)N=C3C=C2)cc1 do in these assays?
LYPLA2 inh: -1; LYPLA1 counter: -3; PREPL inh: 25; Rin1 Abl inh: 1

What do the screens show for `O=C(CN(C(=O)c1csnn1)c1ccc(F)cc1)NCCc1ccccc1`?
LYPLA2 inh: 8; LYPLA1 counter: 3; PREPL inh: -8; Rin1 Abl inh: -1

Results for CCN1CCN(c2cc(C)c3cc(NC(=O)c4ccc5c(c4)OCO5)ccc3n2)CC1 ?
LYPLA2 inh: 6; LYPLA1 counter: 3; Hck-Nef inh: 18; PREPL inh: 44*; p97 ATPase inh: -6; Rin1 Abl inh: -4; PREPL inh cf: 20

Results for O=C(NN1C(=O)/C(=C/c2cc([N+](=O)[O-])ccc2O)SC1=S)c1ccccc1O ?
LYPLA2 inh: -1; LYPLA1 counter: -7; PREPL inh: -1

How did CCO[C@H]1OC(C(=O)N2CCN(Cc3ccc4c(c3)OCO4)CC2)=C[C@@H](c2ccc(Br)cc2)[C@@H]1CCCO do in these assays?
LYPLA2 inh: 8; LYPLA1 counter: 3; Hck-Nef inh: -16; PREPL inh: 47*; p97 ATPase inh: 3; Rin1 Abl inh: 5; PREPL inh cf: 44*

From PubChem
